# Values without a mark were called inactive. Results filed as inconclusive are left out. A call without a number means that no potency is given here. Activity calls are given as the source filed them. Calls follow the shape of the dose curve; as a rule, active = well fitted curve in the direction sought with a large enough effect in the repeat runs; inconclusive = weak or mixed curves; inactive = no such curve, though single readings can be large; an effect the other way counts as inactive or inconclusive.
# Key:
# [1] = A CellTox Green Cytotoxicity Assay to monitor cytotoxicity in HepG2 cells - 16 hour (AID 1224876); also: nearly all actives have a fitted effect of over 45% in size
# Outline: (§1)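 HepG2, 600 cells/well premixed w/ CellTox Green; 5 h settle, 37 C/5% CO2; pintool cpd add (DMSO); 37 C, 40 h; fluorescence read at 0, 8, 16, 24, 32, 40 h.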
# [2] = A CellTox Green Cytotoxicity Assay to monitor cytotoxicity in HepG2 cells - 24 hour (AID 1224878); also: nearly all actives have a fitted effect of over 45% in size
# Outline: as §1
# [3] = A CellTox Green Cytotoxicity Assay to monitor cytotoxicity in HepG2 cells - 40 hour (AID 1224879); also: nearly all actives have a fitted effect of over 40% in size; also: potency is read from the fitted curve at half-maximal effect
# Outline: as §1
# [4] = qHTS RealTime-Glo MT Cell Viability Assay in HEK293 cells - 0 hour (AID 1224880); also: top concentration of the series differs between compounds; nearly all actives have a fitted effect of over 45% in size
# Outline: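 Luminescence readout at each listed time point; HEK293, 600 cells/well, RealTime-Glo MT reagent added with cells; compounds pinned (23 nL in DMSO) after 5 h at 37 C; continuous culture at 37 C.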
# [5] = A CellTox Green Cytotoxicity Assay to monitor cytotoxicity in HEK293 cells - 32 hour (AID 1224881); also: nearly all actives have a fitted effect of over 40% in size
# Outline: (§2)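 Read-out: fluorescence of a cell-impermeant cyanine dye staining DNA of dead cells, proportional to cytotoxicity. HEK293, 600 cells/well with reagent, compound (23 nL DMSO) added after 5 h; reads at 0, 8, 16, 24, 32, 40 h.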
# [6] = A CellTox Green Cytotoxicity Assay to monitor cytotoxicity in HepG2 cells - 0 hour (AID 1224882); also: nearly all actives have a fitted effect of over 35% in size
# Outline: as §1
# [7] = A CellTox Green Cytotoxicity Assay to monitor cytotoxicity in HepG2 cells - 32 hour (AID 1224883); also: nearly all actives have a fitted effect of over 50% in size
# Outline: as §1
# [8] = A CellTox Green Cytotoxicity Assay to monitor cytotoxicity in HEK293 cells - 8 hour (AID 1224884); also: nearly all actives have a fitted effect of over 35% in size
# Outline: as §2
# [9] = qHTS RealTime-Glo MT Cell Viability Assay in HepG2 cells - 16 hour (AID 1224885); also: nearly all actives have a fitted effect of over 50% in size
# Outline: (§3)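 Compound treatment began 5 h after plating HepG2 cells (600/well) with NanoLuc luciferase and prosubstrate. Plates stayed at 37 C for 40 h; luminescence was captured at six time points, 0 h through 40 h.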
# [10] = qHTS RealTime-Glo MT Cell Viability Assay in HepG2 cells - 32 hour (AID 1224877); also: nearly all actives have a fitted effect of over 55% in size
# Outline: as §3
smiles,measurement,setting,value
N#Cc1cscn1,Potency,[1],inactive
same,Potency,[2],inactive
same,Potency,[3],inactive
same,Potency,[4],inactive
same,Potency,[5],inactive
same,Potency,[6],inactive
same,Potency,[7],inactive
same,Potency,[8],inactive
same,outcome,[9],inactive
CC(C)OC(=O)OCOP(=O)(CO[C@H](C)Cn1cnc2c(N)ncnc21)OCOC(=O)OC(C)C,Potency,[1],inactive
same,Potency,[2],inactive
same,Potency,[3],inactive
same,Potency,[4],inactive
same,Potency,[5],inactive
same,Potency,[7],inactive
same,Potency,[8],inactive
same,outcome,[9],inactive
O=C(O)[C@H](O)c1ccccc1,Potency,[1],inactive
same,Potency,[2],inactive
same,Potency,[3],inactive
same,Potency,[4],inactive
same,Potency,[5],inactive
same,Potency,[6],inactive
same,Potency,[7],inactive
same,Potency,[8],inactive
same,outcome,[9],inactive
CCOC(=O)CC1(C)OCC(C)O1 (stereo unspecified),Potency,[1],inactive
same,Potency,[2],inactive
same,Potency,[3],inactive
same,Potency,[4],inactive
same,Potency,[5],inactive
same,Potency,[7],inactive
same,Potency,[8],inactive
same,outcome,[9],inactive
Cn1nnc2c(C(N)=O)ncn2c1=O,Potency,[1],inactive
same,Potency,[2],inactive
same,Potency,[3],inactive
same,Potency,[4],inactive
same,Potency,[5],inactive
same,Potency,[7],inactive
same,Potency,[8],inactive
same,outcome,[9],inactive
CN1CCOC(c2ccccc2)c2ccccc2C1 (stereo unspecified),Potency,[1],inactive
same,Potency,[2],inactive
same,Potency,[3],inactive
same,Potency,[5],inactive
same,Potency,[6],inactive
same,Potency,[7],inactive
same,Potency,[8],inactive
same,outcome,[9],inactive
O=C(CCCl)NCCc1ccccc1,Potency,[1],inactive
same,Potency,[2],inactive
same,Potency,[3],inactive
same,Potency,[4],inactive
same,Potency,[5],inactive
same,Potency,[6],inactive
same,Potency,[7],inactive
same,Potency,[8],inactive
same,outcome,[9],inactive
Cc1cccc(Cl)c1,Potency,[1],inactive
same,Potency,[2],inactive
same,Potency,[3],inactive
same,Potency,[5],inactive
same,Potency,[6],inactive
same,Potency,[7],inactive
same,Potency,[8],inactive
same,outcome,[9],inactive
CN(C)CC/C=C1/c2ccccc2COc2ccc(CC(=O)O)cc21,Potency,[1],inactive
same,Potency,[2],inactive
same,Potency,[3],inactive
same,Potency,[5],inactive
same,Potency,[6],inactive
same,Potency,[7],inactive
same,Potency,[8],inactive
COC(=O)CCCCC(=O)O,Potency,[1],inactive
same,Potency,[2],inactive
same,Potency,[4],inactive
same,Potency,[5],inactive
same,Potency,[6],inactive
same,Potency,[8],inactive
same,outcome,[9],inactive
NCCOCCN,Potency,[1],inactive
same,Potency,[2],inactive
same,Potency,[3],inactive
same,Potency,[4],inactive
same,Potency,[5],inactive
same,Potency,[7],inactive
same,Potency,[8],inactive
same,outcome,[9],inactive
CC(=O)CCc1ccc(OC(C)=O)cc1,Potency,[1],inactive
same,Potency,[2],inactive
same,Potency,[3],inactive
same,Potency,[4],inactive
same,Potency,[5],inactive
same,Potency,[6],inactive
same,Potency,[7],inactive
same,Potency,[8],inactive
same,outcome,[9],inactive
CCC(=O)c1c(O)cc(O)cc1O,Potency,[1],inactive
same,Potency,[2],inactive
same,Potency,[3],inactive
same,Potency,[4],inactive
same,Potency,[6],inactive
same,Potency,[7],inactive
same,Potency,[8],inactive
same,outcome,[9],inactive
c1ccc(B(c2ccccc2)c2ccccc2)cc1,Potency,[1],inactive
same,Potency,[2],inactive
same,Potency,[3],inactive
same,Potency,[5],inactive
same,Potency,[7],inactive
same,Potency,[8],inactive
same,outcome,[9],inactive
Cc1c(C(=O)c2c[nH]n(C)c2=O)ccc(S(C)(=O)=O)c1C1=NOCC1,Potency,[1],inactive
same,Potency,[2],inactive
same,Potency,[3],inactive
same,Potency,[5],inactive
same,Potency,[7],inactive
same,Potency,[8],inactive
same,outcome,[9],inactive
CC1CCc2c(N3CCC(O)CC3)c(F)cc3c(=O)c(C(=O)O)cn1c23 (stereo unspecified),Potency,[1],inactive
same,Potency,[2],inactive
same,Potency,[3],inactive
same,Potency,[4],inactive
same,Potency,[5],inactive
same,Potency,[6],inactive
same,Potency,[7],inactive
same,Potency,[8],inactive
same,outcome,[9],inactive
CCCCCCCCCCCCCCCCCCOCCO,cytotoxicity increase,[1],0.179% [at 15.8 µM]
same,cytotoxicity,[2],0.951% [at 15.8 µM]
same,cytotoxicity increase,[3],2.96% [at 15.8 µM]
same,"activity change, negative = cytotoxicity",[4],18.7% [at 15.8 µM]
same,cytotoxicity increase,[5],8.15% [at 15.8 µM]
same,cytotoxicity increase,[7],1.19% [at 15.8 µM]
same,cytotoxicity increase,[8],-0.0989% [at 15.8 µM]
same,"activity change, negative = cytotoxic",[9],1.39% [at 15.8 µM]
COS(=O)(=O)O,Potency,[4],inactive
same,Potency,[5],inactive
same,Potency,[6],inactive
same,Potency,[8],inactive
same,outcome,[9],inactive
CCC(=O)Oc1ccc2c(c1)CC[C@@H]1[C@@H]2CC[C@@]2(C)[C@H]1C[C@@H](OC(=O)CC)[C@@H]2OC(=O)CC,outcome,[10],inactive
same,Potency,[3],inactive
same,Potency,[5],inactive
same,Potency,[7],inactive
same,Potency,[8],inactive
same,outcome,[9],inactive
CCCCCC/C=C/C(=O)OC,outcome,[10],inactive
same,Potency,[4],inactive
same,Potency,[8],inactive
same,outcome,[9],inactive
CC(C)Cn1cnc2c1c(=O)n(C)c(=O)n2C,Potency,[1],inactive
same,Potency,[2],inactive
same,Potency,[3],inactive
same,Potency,[5],inactive
same,Potency,[6],inactive
same,Potency,[7],inactive
same,Potency,[8],inactive
same,outcome,[9],inactive
CC/C=C\CCOC(=O)c1ccccc1O,outcome,[10],inactive
same,Potency,[3],21.9 µM (active)
same,Potency,[4],inactive
same,Potency,[5],inactive
same,Potency,[6],inactive
same,Potency,[8],inactive
same,outcome,[9],inactive
CCCCCCCCCCCCCCCCCC#N,outcome,[10],inactive
same,Potency,[2],inactive
same,Potency,[3],inactive
same,Potency,[4],inactive
same,Potency,[5],inactive
same,Potency,[6],inactive
same,Potency,[7],inactive
same,Potency,[8],inactive
same,outcome,[9],inactive
c1ccc(-c2nn[nH]n2)cc1,Potency,[1],inactive
same,Potency,[2],inactive
same,Potency,[3],inactive
same,Potency,[5],inactive
same,Potency,[6],inactive
same,Potency,[7],inactive
same,Potency,[8],inactive
same,outcome,[9],inactive
C=C(C)C1CC=C(C)C(=O)C1 (stereo unspecified),Potency,[1],inactive
same,Potency,[2],inactive
same,Potency,[3],inactive
same,Potency,[4],inactive
same,Potency,[5],inactive
same,Potency,[6],inactive
same,Potency,[7],inactive
same,Potency,[8],inactive
same,outcome,[9],inactive
Nc1nnnn1-c1ccccc1,outcome,[10],inactive
same,Potency,[4],inactive
same,Potency,[5],inactive
same,Potency,[6],inactive
same,Potency,[8],inactive
same,outcome,[9],inactive
CCN(CC)CCN,Potency,[1],inactive
same,Potency,[2],inactive
same,Potency,[3],inactive
same,Potency,[5],inactive
same,Potency,[6],inactive
same,Potency,[7],inactive
same,Potency,[8],inactive
same,outcome,[9],inactive
CC(S)C(C)S (stereo unspecified),Potency,[1],inactive
same,Potency,[2],inactive
same,Potency,[3],inactive
same,Potency,[4],inactive
same,Potency,[5],inactive
same,Potency,[6],inactive
same,Potency,[7],inactive
same,Potency,[8],inactive
same,outcome,[9],inactive

# Reference: PubChem BioAssay (Tox21)
